Among the data in PubChem BioAssay (NCI) are growth values, retold here.

The panel holds about 83,000 compounds, 20% with a hit somewhere; the sample as a whole holds those more often.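 Growth was measured after 48 h exposure to one concentration of compound in 96-well plates. Values under 10 count as active.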 A number with no mark means an inactive call. Activity calls are given as the source filed them.

What all share (assay): NCI-60 one-dose screen, 48 h (100 = growth as untreated, 0 = no growth, -100 = all killed)
What all share (conditions): 10 µM unless noted

Experiment [1] has as its system HCT-15 colon.
The subject of experiment [2] is HT29 colon.
Experiment [3] has as its system SNB-75 CNS.
The subject of experiment [4] is SNB-19 CNS.
The test system of experiment [5] is U251 CNS.
Experiment [6] has as its system PC-3 prostate.
In experiment [7] the test system is SK-MEL-5 melanoma.
For experiment [8], the system named is UACC-62 melanoma.
Experiment [9] relates to LOX IMVI melanoma.
Experiment [10] concerns SK-MEL-28 melanoma.
The subject of experiment [11] is SK-MEL-2 melanoma.
In experiment [12] the test system is EKVX NSCLC.
Experiment [13] deals with SN12C renal.
Experiment [14] relates to UO-31 renal.
For experiment [15], the system named is TK-10 renal.
The subject of experiment [16] is ACHN renal.
Experiment [17] deals with CAKI-1 renal.
Experiment [18] concerns CCRF-CEM leukemia.
The test system of experiment [19] is MOLT-4 leukemia.
For experiment [20], the system named is A498 renal.

Turning to `CCn1c(Sc2nnc(Nc3ccccc3)s2)nc2c1c(=O)n(C)c(=O)n2C`, the growth in experiment [1] is 97.6%; in experiment [2] it was 137%; in experiment [3], 101%; in experiment [4], 95%; in experiment [5], 103%; in [6] it was 100%. The growth in [7] was 99.2%; in experiment [8], 90.2%; in experiment [9], 95.9%; in experiment [10], 93%; in [11] it was 130%; in experiment [12], 86.5%. In addition, the growth in [13] is 96.4%; in experiment [14] it was 73%; in [15], 146%; in [16] it was 91%; in experiment [17], 93.9%; in [18], 117%. Further, the growth in experiment [19] is 110%.

Regarding `O=[N+]([O-])c1ccc(-c2cc3c(Nc4ccc(Sc5nc6ccccc6s5)c(Cl)c4)ncnc3s2)cc1`, the growth is 23.7% in [1]; 13.9% in experiment [2]; 83.9% in experiment [3]; 23.7% in experiment [4]; 23% in experiment [5]; 28.3% in experiment [6]. Moreover, the growth in [7] is 59.1%; in experiment [8] it was 54.9%; in experiment [9], 29.6%; in [10], 75.2%; in experiment [11], 46.7%; in [12] it was 39.7%. Also, the growth in [13] was 28.6%; in experiment [14], 43.4%; in experiment [15] it was 48.2%; in experiment [16], 34.4%; in experiment [20], -0.884% (active); in [18], 34.6%. Further, in experiment [19], the growth was 23.7%.

For the compound `N=C(N)c1ccc(-c2ccc(-c3ccc(Cl)cc3Cl)o2)cc1`, the growth in experiment [1] was -74.1% (active); in experiment [2], -71.1% (active); in experiment [3], 19.7%; in experiment [4] it was -1.88% (active); in experiment [5], -59.4% (active); in experiment [6] it was 52.6%. Further, the growth is 72.5% in experiment [7]; 72.1% in experiment [8]; -94.7% (active) in experiment [9]; 46% in experiment [10]; 105% in [11]; 58.5% in [12]. The growth in experiment [13] is -78.3% (active); in experiment [14] it was -83.8% (active); in experiment [15] it was 30.5%; in experiment [16], -89% (active); in experiment [17], 17.3%; in experiment [18], 0.678% (active). Also, the growth in experiment [19] was -29.2% (active).

In the case of `O=C(CCl)N1c2cccc3cccc(c23)N(C(=O)CCl)C1c1cn(-c2ccccc2)nc1-c1cccc([N+](=O)[O-])c1`, the growth is 85.6% in experiment [1]; 44.9% in experiment [2]; 85.1% in experiment [3]; 97.3% in experiment [4]; 85% in experiment [5]; 97.1% in [6]. The growth in [7] is 98.9%; in [8], 86.8%; in experiment [9], 26.6%; in [10], 106%; in experiment [11], 111%; in experiment [12], 102%. The growth in experiment [13] was 93.5%; in experiment [14], 66.9%; in experiment [15], 104%; in [16] it was 76.7%; in experiment [17] it was 92.5%; in experiment [18], 8.63% (active). Moreover, the growth in [19] is 34.7%.

For `CCOC(=O)N1CCc2c(sc3c2C(=O)N[C@H](c2ccc(OC)cc2)N3)C1`, the growth was 106% in experiment [1]; 86.2% in experiment [2]; 91.7% in experiment [3]; 90% in [4]; 96.7% in experiment [5]; 89.1% in [6]. The growth in [7] is 99.1%; in experiment [8] it was 91.8%; in experiment [9], 101%; in [10] it was 109%; in experiment [11], 96.5%; in experiment [12], 101%. For the same compound, the growth was 85.4% in [13]; 87.6% in experiment [14]; 109% in experiment [15]; 103% in experiment [16]; 96.4% in [20]; 95.9% in experiment [18]. In addition, in experiment [19], the growth is 99.7%.

Regarding `N=C(N)c1ccc(-c2ccc(-c3ccc(Cl)cc3Cl)o2)nc1`, the growth in [1] was 2.86% (active); in experiment [2] it was -23.8% (active); in [3] it was -20% (active); in experiment [4], 48.6%; in [5], -37.3% (active); in experiment [6] it was 56.2%. Moreover, the growth in experiment [7] was 87%; in experiment [8] it was 101%; in experiment [9] it was -82.6% (active); in experiment [10], 80.9%; in experiment [11] it was 103%; in experiment [12], 95.4%. Also, the growth in [13] was -42.8% (active); in experiment [14], -16.1% (active); in [15], 61%; in experiment [16], 12.3%; in [17], 53.8%; in [18] it was -12.9% (active). In addition, the growth in experiment [19] was 1.62% (active).

In the case of `Cc1[nH]c(-c2nc3ccccc3[nH]2)c(C)c1C(=O)N1CCc2sccc2C1`, the growth in experiment [1] is 90%; in experiment [2], 96%; in experiment [3] it was 78.6%; in experiment [4], 89.4%; in experiment [5] it was 97.9%; in experiment [6], 87.3%. The growth in [7] is 88.8%; in [8], 87.8%; in experiment [9], 93.3%; in [10], 94.5%; in experiment [11] it was 107%; in experiment [12], 91.9%. For the same compound, the growth in experiment [13] was 89.2%; in [14], 77.9%; in experiment [15], 106%; in experiment [16], 99.5%; in experiment [17], 85.1%; in experiment [18], 88.7%. In experiment [19], the growth is 93.3%.

With `O=C(CC12CC3CC(CC(C3)C1)C2)NCCOCCOCCNC(=O)c1cc2c(o1)C(=O)c1ccccc1C2=O`, the growth was -80.2% (active) in experiment [1]; 3.08% (active) in experiment [2]; -99% (active) in experiment [3]; -16.3% (active) in [4]; -87.8% (active) in experiment [5]; 4.8% (active) in [6]. Also, the growth is -97.5% (active) in experiment [7]; -94.9% (active) in [8]; -95.1% (active) in [9]; -73.5% (active) in experiment [10]; -42% (active) in experiment [11]; -66.4% (active) in experiment [12]. The growth is -96.3% (active) in experiment [13]; -60.1% (active) in experiment [14]; -27.1% (active) in [15]; -74% (active) in experiment [16]; -65.8% (active) in [17]; 12.6% in [18]. Moreover, the growth in experiment [19] is -4.92% (active).
